{"source": "PubChem BioAssay (NCI)", "note": "About 83,000 compounds went through this panel and 20% of them were active in at least one assay; those are over-represented in the sample as a whole.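 For each line, cells grew in 96-well plates with the test compound present at a single concentration for 48 hours.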 Calls of active or inactive are those of the source. How the source made its calls: active means growth percent below 10; inactive means the rest.", "data": [{"tested_on": "SF-268 CNS", "test": "NCI-60 one-dose screen, 48 h (100 = growth as untreated, 0 = no growth, -100 = all killed)", "conditions": "10 µM", "values": [{"molecule": "COc1ccc(-c2nn(-c3cccc(NC(=O)c4ccc(N5CCOCC5)c(C(F)(F)F)c4)c3)cc2-c2ccncc2)cc1Cl", "growth": "70.7% (inactive)"}, {"molecule": "CN1CC[C@@H](c2c(O)cc(O)c3c(=O)cc(-c4ccccc4Cl)oc23)[C@@H](O)C1", "growth": "9.12% (active)"}, {"molecule": "Nc1nc(-c2ccccc2Cl)cc(-c2ccc(Cl)cc2Cl)n1", "growth": "65.9% (inactive)"}, {"molecule": "Cc1[nH]nc2c1C(c1cnn(C)c1)C(C#N)=C(N)O2", "note": "(centres undefined)", "growth": "105% (inactive)"}, {"molecule": "O=C(N/N=C/c1cc2ccccc2c2ccccc12)c1cc(O)c(O)c(O)c1", "growth": "46.7% (inactive)"}, {"molecule": "Cc1ccc(N=Nc2c(N)nc(N)[nH]c2=O)cc1C", "growth": "111% (inactive)"}, {"molecule": "CCCCCCCCCCCCCCCC(=O)OC1[C@@H](OC(=O)CCCCCCCCCCCCCCC)[C@@H](C(=O)N[C@@H](CCCCN)C(=O)OC)O[C@H]1n1cnc2c(=O)[nH]c(NC(=O)C(C)C)nc21", "note": "(some centres undefined)", "growth": "97.1% (inactive)"}, {"molecule": "Cc1cc(=O)n2nnc3c4ccccc4ccc3n12", "growth": "84% (inactive)"}, {"molecule": "CN(Cc1ccccc1)Cc1ccc([N+](=O)[O-])cc1I", "growth": "98% (inactive)"}, {"molecule": "COc1ccc(-c2nsc3c2NC(=O)CC3c2ccc(F)cc2)cc1", "note": "(centres undefined)", "growth": "63.4% (inactive)"}, {"molecule": "COc1ccc(N2C(=O)C3c4[nH]c5ccc(OCc6ccccc6)cc5c4C4CCC(C(C)C)CC4C3C2=O)cc1", "note": "(centres undefined)", "growth": "96.7% (inactive)"}, {"molecule": "C#Cc1ccc(-n2c(/C=C/c3ccc(O)c(OC)c3)nc3ncccc3c2=O)cc1", "growth": "95% (inactive)"}, {"molecule": "CCCCCCN1CCN(Cc2ccc(N(CC)CC)cc2)C(=O)C1=O", "growth": "42.5% (inactive)"}, {"molecule": "CC(C)N(CCNc1nc(C(Cl)(Cl)Cl)nc2cc(Cl)ccc12)C(C)C", "growth": "0.341% (active)"}, {"molecule": "COc1ccc(-c2nn(-c3cccc(NC(=O)Nc4cc(C(F)(F)F)cc(C(F)(F)F)c4)c3)cc2-c2ccncc2)cc1Cl", "growth": "9.51% (active)"}, {"molecule": "CCOC(=O)N1C/C(=C/c2ccc(Cl)cc2)C(=O)/C(=C/c2ccc(Cl)cc2)C1", "growth": "52.3% (inactive)"}, {"molecule": "O=C1Nc2ccccc2C1=NC1CCCCC1", "growth": "96% (inactive)"}, {"molecule": "O=C(N/N=C\\c1cc(Cl)ccc1[N+](=O)[O-])c1ccco1", "growth": "99.3% (inactive)"}, {"molecule": "Cc1c(Cl)cccc1NC(=O)c1sc2nc3c(cc2c1N)C(=O)CCC3", "growth": "37.4% (inactive)"}, {"molecule": "O=C(O)c1ccc(P(=O)(O)O)c([N+](=O)[O-])c1", "growth": "110% (inactive)"}, {"molecule": "O=C1N=NC2=C1c1c3ccccc3c(O)n1CC2", "growth": "108% (inactive)"}, {"molecule": "COc1cc2cc3c(nc2cc1OC)CCN3Cc1ccc(NC(=O)Nc2ccc(F)cc2F)cc1", "growth": "94.9% (inactive)"}, {"molecule": "Nc1c(C(=O)Nc2cccc(F)c2)sc2nc3c(cc12)C(=O)CCC3", "growth": "73.5% (inactive)"}, {"molecule": "O=C1/C(=C\\c2ccc(F)cc2)CN(C(=O)c2ccc([N+](=O)[O-])cc2)C/C1=C\\c1ccc(F)cc1", "growth": "29.2% (inactive)"}, {"molecule": "Nc1c(C(=O)Nc2ccccc2)sc2nc3c(cc12)CCCC3", "growth": "54.7% (inactive)"}, {"molecule": "CN(C)C=Nc1cc(Cl)ccc1Cl", "growth": "112% (inactive)"}, {"molecule": "Nc1c(C(=O)Nc2cccc(Br)c2)sc2nc3c(cc12)C(O)CCC3", "note": "(centres undefined)", "growth": "46.2% (inactive)"}, {"molecule": "O=C(Nc1nc2ccccc2s1)Nc1ccc([N+](=O)[O-])cc1Cl", "growth": "3.97% (active)"}, {"molecule": "COc1ccc([N+](=O)[O-])c(C(=O)O)c1", "growth": "102% (inactive)"}, {"molecule": "COc1cc(OC)cc(-c2cncn2-c2ccc(-c3nc4cc(OC)cc(OC)c4s3)cc2)c1", "growth": "68.5% (inactive)"}, {"molecule": "CC[C@H](C)C(=O)O[C@H]1CCC=C2C=C[C@H](C)C(CCC3C[C@@H](O)CC(=O)O3)[C@H]21", "note": "(some centres undefined)", "growth": "33.8% (inactive)"}, {"molecule": "CCOC(=O)C1(CC(C)C)CCOC1=O", "note": "(centres undefined)", "growth": "98.7% (inactive)"}, {"molecule": "O=C(CCCCC(=O)Nc1ccc2c(c1)/C(=C/c1ccc[nH]1)C(=O)N2)NO", "growth": "76.2% (inactive)"}, {"molecule": "COc1ccc(S(=O)(=O)Nc2c(/C=C\\c3cc(OC)c(OC)c(OC)c3)ccc(OC)c2O)cc1", "growth": "13.3% (inactive)"}, {"molecule": "CC1=C(N2CCOCC2)C(N2CCOCC2)=C(C)C(=O)C1=O", "growth": "93.3% (inactive)"}, {"molecule": "c1ccc([I+]c2ccccc2)cc1", "growth": "55.7% (inactive)"}, {"molecule": "CCOCC(=O)C(C#N)c1ccc(Cl)c(Cl)c1", "note": "(centres undefined)", "growth": "106% (inactive)"}, {"molecule": "O=C1c2ccc3c4c(ccc(c24)C(=O)N1CCNCc1ccccc1)C(=O)N(CCNCc1ccccc1)C3=O", "growth": "7.12% (active)"}, {"molecule": "COc1cc(C(=O)N2CCN(c3ccccc3OC)CC2)c(N)cc1OCCCN1CCN(c2ccccc2OC)CC1", "growth": "110% (inactive)"}]}]}
